SW480 rereplic – A quantitative high throughput screen for small molecules that induce DNA re-replication in SW480 colon adenocarcinoma cells | SW480 DNA re-replication, Hoechst DNA content imaging, 48 h | Potency, µM (titrated, usually from 46.1 µM), inactives show top-dose re-replication activation, usual class: activators | 340,000 tested, 1.8% active; further: potency means the concentration at half of the fitted maximal effect; % of control where 0% means no effect; nearly all actives have a fitted effect of over 55% in size
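Per well, 250 cells were exposed to pinned compound for 48 hr. Nuclear DNA was visualised with Hoechst (40 min, 37 C) and total object intensity recorded by fluorescence scanning.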
IL1B secr inh – qHTS for Inhibitors of Inflammasome Signaling: IL-1-beta AlphaLISA Primary Screen. THP-1 LPS/ATP IL-1B secretion, AlphaLISA, 16 h; hits give low values. activity change, % at 57.5 µM. 360,000 tested, 4.7% active. AID 743279, 2014; in the data active means activity change below about -50%; inconclusive means mostly about -30% to -49%; further: on the % scale 0 is the no-effect control and ±100 the full control effect
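Secreted IL-1B measured by AlphaLISA bead assay after 16 h compound exposure of THP-1 cells; compounds (final up to 57.5 uM) added 1 h before LPS (250 ng/mL) and ATP (1.25 mM) stimulation; lower signal means less secretion.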
Giardia killer – Small Molecules that selectively kill Giardia lamblia: qHTS; 340,000 tested, 0.15% active; AID 540267, 2011; activity change, % at 7.66 µM, hits read low; Giardia lamblia trophozoite viability; in the data active means activity change below about -80%; inconclusive means between about -30% and that limit;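 further: parasites exposed to compound for two days anaerobically before the ATP read; on the % scale 0 is the no-effect control and ±100 the full control effect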
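Compounds were tested on trophozoites seeded at 100 cells/well and held 48 hrs at 37 deg C anaerobically. An ATP-based luminescent kit measured the remaining live cells.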
Vif-A3G inh – qHTS for Inhibitors of Vif-A3G Interactions: qHTS. HeLa A3G-eYFP + Vif (tagged APOBEC3G with the HIV-1 protein that degrades it), YFP fluorescence, overnight. Potency, µM (top dose mostly 46.1 µM), without a hit: top-dose activity, negative = active, usual class: inhibitors. DNA dC->dU-editing enzyme APOBEC-3G (Homo sapiens), Q9HC16. 410,000 tested, 0.076% active; further: potency means the concentration at half of the fitted maximal effect; on the % scale 0 is the no-effect control and ±100 the full control effect; nearly all actives have a fitted effect of over 60% in size
Target sequence (Q9HC16 whole entry, looked up): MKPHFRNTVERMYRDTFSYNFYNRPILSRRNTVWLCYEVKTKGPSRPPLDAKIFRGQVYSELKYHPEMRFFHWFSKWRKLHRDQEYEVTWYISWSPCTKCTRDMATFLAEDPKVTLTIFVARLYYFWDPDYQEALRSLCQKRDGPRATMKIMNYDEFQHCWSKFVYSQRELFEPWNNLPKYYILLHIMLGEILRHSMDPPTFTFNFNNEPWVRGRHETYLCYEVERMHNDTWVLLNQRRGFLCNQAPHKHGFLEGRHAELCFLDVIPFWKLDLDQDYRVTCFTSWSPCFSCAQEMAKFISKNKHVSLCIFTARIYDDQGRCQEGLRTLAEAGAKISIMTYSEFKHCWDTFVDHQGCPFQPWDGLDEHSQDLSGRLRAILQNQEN
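HeLa cells stably expressing Vif and C-terminally eYFP-tagged A3G, seeded overnight at 37 deg C, then exposed to compound by pintool overnight at 37 deg C. Rise in yellow fluorescence (Ex 488/Em 500-530, Acumen) marks blocked Vif-driven A3G degradation.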
Vif-A3F inh – qHTS for Inhibitors of Vif-A3F Interactions: qHTS | HeLa A3F-eYFP + Vif (tagged APOBEC3F with the HIV-1 protein that degrades it), YFP fluorescence increase | Potency, µM (titrated, usually from 46.1 µM), without a hit: at the highest dose activity, negative = active | 390,000 tested, 0.2% active | AID 602313, 2012; further: potency means the concentration at half of the fitted maximal effect; % of control where 0% means no effect; nearly all actives have a fitted effect of over 65% in size
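HeLa cells stably expressing Vif plus C-terminally eYFP-tagged A3F were seeded, incubated overnight at 37 deg C, dosed with compound, incubated overnight again at 37 deg C. Yellow fluorescence (Ex 488/Em 500-530) reported blocked Vif-mediated A3F-eYFP degradation.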
MCF10A rereplic – A quantitative high throughput screen for small molecules that induce DNA re-replication in MCF 10a normal breast cells | 350,000 tested, 2.9% active | Potency, µM (highest dose often 46.1 µM), inactives show at the highest dose activity, positive = re-replication, actives largely listed as activators | MCF 10A DNA re-replication, Hoechst nuclear intensity, 48 h | AID 624296, 2012; further: potency means the concentration at half of the fitted maximal effect; % of control where 0% means no effect; nearly all actives have a fitted effect of over 50% in size
* hit, by the source's call; ? = inconclusive; nt = no result shown. Sampled rows, rich in hits. Any-hit rate of the full collection: about 6.9%. Unless noted, the call rests on the fitted dose curve; in most records, active means well fitted curve in the direction sought with a large enough effect; inconclusive means small, poorly fitted or top-dose-only effect, or another doubt; inactive means no such curve, though single readings can be large; an effect the other way counts as inactive or inconclusive.

SMILES	SW480 rereplic	IL1B secr inh	Giardia killer	Vif-A3G inh	Vif-A3F inh	MCF10A rereplic
Cc1ccc(C(=O)N/N=c2\sc3ccccc3n2C)cc1	0.651µM*	8.0	3.7	-0.8%	0.3%	?
CC(=O)Nc1ccc(Sc2ccc([N+](=O)[O-])o2)cc1	5.8µM*	-97.3*	4.1	?	?	1.84µM*
CCCNC(=O)c1c(N)n(-c2cc(OC)cc(OC)c2)c2nc3ccccc3nc12	9.2µM*	-55.2*	-8.4	0.6%	-8.5%	16.4µM*
O=S(=O)(O)c1ccc(N=Nc2ccccc2)cc1	4.9%	-7.8	-8.1	-1.4%	16.0%	-0.8%
O=C1CC2(CCN(C(=O)COc3ccc(Cl)cc3)CC2)Oc2ccccc21	-52.6%	-55.3*	2.8	-0.5%	1.7%	-2.2%
CC1(C)OC(=O)C2(Cc3cc([N+](=O)[O-])ccc3N3CCCCCC32)C(=O)O1 (centres undefined)	nt	nt	-8.7	2.3%	nt	nt
CC(Nc1nc(-c2ccccc2O)nc2ccccc12)c1ccccc1 (centres undefined)	?	21.3	1.8	-23.5%	-24.6%	20.6µM*
Cc1ccc(-c2cc(-c3ccc4c(c3)OCO4)c(C#N)c(N)n2)o1	20.6µM*	-11.7	23.4	-30.0%	?	20.6µM*
COc1cc(OC)c(NC(=O)CCn2cnc3onc(-c4ccc(F)cc4)c3c2=O)cc1Cl	nt	nt	nt	-2.8%	-2.3%	nt
CCOc1ccccc1NC(=O)CSc1ncc2c(n1)-c1ccccc1N(CC)S2(=O)=O	nt	nt	nt	-3.1%	-4.0%	nt
C[C@H](CO)N1C[C@H](C)[C@@H](CN(C)Cc2ccncc2)Oc2ncc(Br)cc2C1=O	nt	23.2	nt	-5.6%	-2.9%	nt
CCOC(=O)Cn1nc(/C=C/c2ccc(OC)cc2)ccc1=O	-1.1%	-29.4	3.3	1.7%	-8.2%	-1.8%
Cc1cc(C)c2c(n1)sc1c(=O)n(-c3ccccc3C(F)(F)F)nnc12	nt	nt	nt	1.5%	8.2%	nt
COc1ccc(-c2csc3ncnc(N4CCN(c5ccccc5O)CC4)c23)cc1	16.7%	-17.5	-1.9	-2.8%	-1.3%	?
COc1cc(NC(=O)c2ccc([N+](=O)[O-])o2)ccc1NC(=O)c1cccs1	6.51µM*	-90.1*	-102.2*	?	5.1%	?
Cc1ccc(N/C=C(\C2OC(=O)c3ccccc32)[N+](=O)[O-])c(C)c1 (centres undefined)	-1.7%	-77.2*	-2.7	-0.4%	-7.4%	16.4%
O=C(O)c1ccc(C2NCC(c3ccccc3Cl)c3c2[nH]c2ccccc32)cc1 (centres undefined)	1.2%	30.6	1.6	1.2%	7.4%	-0.1%
Cc1nn(C)c2c1c(C(F)(F)F)cc(=O)n2C(C)C(=O)NCCc1ccccc1 (centres undefined)	nt	nt	nt	-4.4%	4.3%	nt
CC(C)c1ccc(S(=O)(=O)c2cnc(SCC(=O)Nc3cccc(C(F)(F)F)c3)nc2N)cc1	nt	nt	nt	-5.0%	-11.1%	nt
C[n+]1ccc(/C=C/c2cc[n+](C)c3ccccc23)c2ccccc21	nt	nt	nt	12.6µM*	nt	nt
CCOC(=O)C1CCN(C(=O)c2c(C)nn(-c3ccc(F)cc3)c2-n2cccc2)CC1	nt	nt	nt	-5.1%	-1.9%	nt
O=c1c2cn[nH]c2nc(SCc2ccccc2F)n1-c1ccc(Br)cc1	?	-149.1*	8.5	-13.0%	-3.9%	18.4µM*
O=C(Nc1nc2n(n1)C(c1ccccc1)CC(c1ccc(Cl)cc1)N2)c1ccco1 (centres undefined)	15.3%	-58.5*	-6.3	-8.9%	-1.2%	6.6%
Cc1nc(Nc2ccncc2)c2oc3ccccc3c2n1	?	-93.2*	1.0	2.4%	-7.5%	?
CCc1cccc2c1NC(=O)C21N2CCCC2C(C(=O)c2ccc3ccccc3c2)C12C(=O)Nc1ccccc12 (centres undefined)	?	-104.5*	1.9	-6.0%	-9.4%	14.5%
SMILES	SW480 rereplic	IL1B secr inh	Giardia killer	Vif-A3G inh	Vif-A3F inh	MCF10A rereplic
O=c1c2ccccc2nc(N2CCN(c3cccc(Cl)c3)CC2)n1-c1ccccc1	nt	nt	nt	-4.3%	-11.8%	nt
O=C(NCCCN1CCCCC1)c1cc(Sc2ccc(Cl)cc2)nc2ccccc12	nt	nt	nt	3.4%	10.7%	nt
Cc1ccc(C)c(N2CCN(C(=O)c3cc4sccc4n3C)CC2)c1	-2.6%	-16.5	1.0	-1.1%	-6.3%	?
O=C(CC1N=C2c3ccccc3N=C(SCc3ccc(Cl)cc3)N2C1=O)NCCc1ccccc1 (centres undefined)	nt	nt	nt	-2.2%	0.5%	nt
CCc1ccc(-n2c(SCc3ccccc3F)nc3[nH]ncc3c2=O)cc1	nt	nt	nt	-7.0%	3.3%	nt
Cc1ccc(-c2csc(/C(C#N)=C/c3ccccc3Cl)n2)cc1	nt	nt	nt	-18.4%	?	nt
COc1cc(C2c3c(oc4ccccc4c3=O)C(=O)N2c2nncs2)cc(OC)c1OC (centres undefined)	nt	nt	nt	6.6%	8.6%	nt
CCOc1ccc2[nH]c3c(NCCN(CC)CC)ncnc3c2c1	?	-96.1*	13.8	2.5%	?	0.9%
COc1ccc(-c2cn3nc(N4CCCC(C(=O)NCc5ccccc5OC)C4)sc3n2)cc1 (centres undefined)	nt	nt	nt	-2.3%	0.3%	nt
CC(C)CCN(Cc1ccco1)C(=O)c1cc2c(Cl)nc3ccccc3c2s1	nt	nt	nt	1.0%	5.9%	nt
Cc1cccc(N2CCN(C(=O)Cn3ncc4c5ccccc5n(C)c4c3=O)CC2)c1C	nt	nt	nt	-3.8%	-2.3%	nt
CCOc1ccc(-n2ccnc2SCC(=O)Nc2cccc3ccccc23)cc1	nt	nt	nt	4.8%	0.3%	nt
CN(C)c1ccc(/C=[N+]2\C(=O)CC(=O)NC2=O)cc1	nt	nt	nt	0.9%	nt	nt
CC(C)(C)c1ccc(CN(Cc2ccco2)c2cnc(S(C)(=O)=O)nc2C(=O)Nc2ccc(F)cc2)cc1	nt	nt	nt	2.2%	-2.7%	nt
CCCCOC(=O)/C=C\C(=O)NC(N)=O	?	-105.2*	-13.0	?	?	?
O=C(COC(=O)c1ccc2[nH]c3c(c2c1)CCCC3)Nc1ccccc1	?	0.0	-25.2	-15.9%	?	23.1µM*
O=C1C=CC(=Nc2cccc3c2C(=O)c2ccccc2-3)O1	23.1µM*	-93.0*	3.3	?	-14.0%	?
O=C(/C=C/c1ccc(Br)cc1)N1CCN(c2cccc(C(F)(F)F)c2)CC1	9.2%	?	1.9	2.0%	0.3%	13µM*
Cc1cc(C)cc(OCC(=O)N(C)CC(=O)Nc2ccc(Cl)c(C(F)(F)F)c2)c1	3.1%	-78.2*	15.4	-10.3%	3.2%	6.51µM*
